Source: PubChem BioAssay (NCATS)
Results filed as inconclusive are left out. A number with no mark means an inactive call. Calls of active or inactive are those of the source. Calls follow the shape of the dose curve; as a rule, active = well fitted cell-killing curve with a large enough effect; inconclusive = small, poorly fitted or top-dose-only effect; inactive = no such curve, though single readings can be large or run the other way.

experiment: qHTS of pediatric cancer cell lines to identify multiple opportunities for drug repurposing: Confirmatory screen for DAOY cells (AID 1347114); conditions: DAOY medulloblastoma cells viability, cytotoxicity qHTS; series mostly up to 45.9 µM; activity change, negative = cytotoxic: at the top concentration; also: nearly all actives have a fitted effect of over 65% in size
Text: Drug repurposing or repositioning has been offered as a strategy for drug development in oncology programs. This approach has special potential for childhood cancers and other rare or orphan diseases, where the expected return on new drug development has been a disincentive to pharmaceuticals.
In this project we exploit the poly-pharmacology of drugs to discover new indications via phenotypic screening of a panel of 19 well-characterized cell lines derived from solid tumors seen in children and adolescents. The goal is to identify approved drugs with previously unrecognized anticancer properties that has the potential to reveal new mechanisms and biological processes involved in carcinogenesis or drug resistance. We employed a titration-based paradigm (quantitative high-throughput screening or qHTS), where all compounds were tested at multiple concentrations for their effect on cell viability. Concentration-response curves (CRCs) were derived directly from the primary screen, and both potency and efficacy values were used to identify compounds with robust bioactivity profiles. We screened the NIH Chemical Genomics Center (NCGC) Pharmaceutical Collection (NPC) and Mechanism Interrogation Plate (MIPE) small molecule collections of approved and investigational compounds against these cell lines; and measured metabolically active cells after 48 hours of compound treatment as a proxy for cell viability.
Assay Submitter: Nathalia J. Martinez, National Center for Advancing Translational Sciences, National Institutes of Health, Rockville, MD, USA; email: natalia.martinez@nih.gov
[1] Shen, M et al. Quantitative high-throughput phenotypic screening of pediatric cancer cell lines identifies multiple opportunities for drug repurposing. Oncotarget 2017 Dec 19;9(4):4758-4772. PMID 29435139.
The cells were obtained from University of North Carolina (UNC), Pediatric Preclinical Testing Program (PPT), and Coriell Institute (CI).
qHTS cell viability assay:
Cells were assayed in growth media at a density of 500-1,000 cells/well. Five microliters of cells were dispensed into 1,536-well, white, solid-bottom, TC-treated plates (Greiner Bio One) using a multidrop dispenser and incubated at 37 degrees C, 5% CO2, under a humidified atmosphere for 5 hours. Twenty-three nanoliters of compounds and controls (neutral control DMSO or positive control bortezomib at final concentration of 2.3 µM) were subsequently transferred by Kalypsys pintool. For primary screens, the MIPE collection was tested at 11-point dilutions (final concentrations range from 0.78 nM to 46 µM) and the NPC collection at 8-point dilutions (final concentrations range from 0.59 nM to 46 µM). Compounds tested in follow-up screens were assayed at 11-point dilutions. Cells were incubated for 48 hours, followed by addition of 3 uL of CellTiter-Glo (Promega). After a 15 min incubation at room temperature, samples were analyzed for luminescence intensity using a ViewLux High-throughput CCD imager equipped with clear filters.
% is scaled to controls: 0 for no effect and ±100 for the full control effect; potency is read from the fitted curve at half-maximal effect.

Row | SMILES | activity change, negative = cytotoxic | Potency
1 | CCC1(c2ccccc2)C(=O)NCNC1=O | 9.3% | –
2 | CC(CCc1ccc(O)cc1)NCCc1ccc(O)c(O)c1 (stereo not drawn) | -8.33% | –
3 | CC(C)NCC(O)c1ccc(O)c(O)c1 (stereo not drawn) | -4.75% | –
4 | NC12CC3CC(CC(C3)C1)C2 | -3.35% | –
5 | CCCCc1oc2ccccc2c1C(=O)c1cc(I)c(OCCN(CC)CC)c(I)c1 | – | 31.6 µM (active)
6 | CN1CCN(CCCN2c3ccccc3Sc3ccc(Cl)cc32)CC1 | – | 20.8 µM (active)
7 | CC(C)Cc1ccc(C(C)C(=O)O)cc1 (stereo not drawn) | – | 3.69 µM (active)
8 | CN(C)CCCN1c2ccccc2CCc2ccc(Cl)cc21 | – | 20.8 µM (active)
9 | CC[C@@]1(O)C(=O)OCc2c1cc1n(c2=O)Cc2cc3c(CN(C)C)c(O)ccc3nc2-1 | – | 5.22 µM (active)
10 | Clc1ccc2nsnc2c1NC1=NCCN1 | 7.51% | –
11 | CN(Cc1cnc2nc(N)nc(N)c2n1)c1ccc(C(=O)N[C@@H](CCC(=O)O)C(=O)O)cc1 | – | 0.117 µM (active)
12 | COC(=O)Nc1nc2ccc(C(=O)c3cccs3)cc2[nH]1 | – | 0.131 µM (active)
13 | O=C(c1ccc(OCCN2CCCCC2)cc1)c1c(-c2ccc(O)cc2)sc2cc(O)ccc12 | – | 32.9 µM (active)
14 | O=C(Nc1ccc([N+](=O)[O-])cc1Cl)c1cc(Cl)ccc1O | – | 1.02 µM (active)
15 | CC(C)C(=O)Nc1ccc([N+](=O)[O-])c(C(F)(F)F)c1 | – | 16.5 µM (active)
16 | NC(=O)NO | -5.46% | –
17 | COc1cc2c(c(OC)c1OC)-c1ccc(OC)c(=O)cc1[C@@H](NC(C)=O)CC2 | – | 0.02 µM (active)
18 | O=C1c2c(O)ccc(O)c2C(=O)c2c(NCCNCCO)ccc(NCCNCCO)c21 | – | 7.37 µM (active)
